About 83,000 compounds went through this panel and 20% of them were active in at least one assay; those are over-represented in the sample as a whole.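 Single-concentration screen, 48 h exposure, 96-well plates. Endpoint: percent growth. Below 10 = active.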 A number with no mark means an inactive call. Active and inactive are the calls of the source.
The compounds below were run on NCI-H460 lung (assay: NCI-60 one-dose screen, 48 h (100 = growth as untreated, 0 = no growth, -100 = all killed)). Settings: 10 µM unless noted.
Protocol: Growth inhibition of the NCI-H460 human Non-Small Cell Lung tumor cell line is measured as a screen for anti-cancer activity. Cells are grown in 96 well plates and exposed to the test compound for 48 hours. Compounds are tested at a single concentration, which is 10^-5 M for most compounds. The reported endpoint is percent growth (GI% or GIPRCNT), where numbers from 0 - 100% represent growth inhibition, and numbers from -100% - 0 represent cell death. For example, a value of 40 represents 60% growth inhibition. A value of 0 means no net growth occurred over the course of the experiment. A value of -40 indicates 40% of cells at the beginning of the experiment died by the end of the experiment. A value of -100 means all cells are dead at the end of the experiment.
NCI-60 Human Tumor Cell Lines Screen was performed using the standard one-dose NCI protocol, which is described in more detail at https://dtp.cancer.gov/discovery_development/nci-60/default.htm.
Compounds with GIPRCNT values below 10 were considered active. Activity score was based on GIPRCNT using the following formula: […]
Score is 0 for GIPRCNT values of 100 or above, 50 for GIPRCNT values of 0, and 100 for GIPRCNT values of -100.

**Q.** How did the growth turn out when CCOC(=O)c1ccc(N=Cc2sc(=O)[nH]c2O)cc1 was run?
**A.** Its growth is 101%.

**Q.** For O=C(Cn1cc(COc2ncnc3c2cnn3-c2ccccc2)nn1)Nc1ccccn1, which growth is on record?
**A.** The growth was 101%.

**Q.** How did the growth turn out when O=C1c2cc(I)ccc2Oc2cc([N+](=O)[O-])ccc2N1c1ccc(Cl)cc1F was run?
**A.** Its growth is 90.4%.

**Q.** With O=C(CN1C=NC2C(N3CCOCC3)=NC=NC21)c1cccc2ccccc12 (stereo not given) as the compound, how does the growth read?
**A.** Its growth is 103%.

**Q.** With Cc1ccc2cc3c(N)c4c(C)ccc(C)c4nc3nc2c1 as the compound, how does the growth read?
**A.** The growth was 53%.

**Q.** With Cc1ccc(S(=O)c2ccc([N+](=O)[O-])c3nonc23)cc1 (stereo not given) as the compound, how does the growth read?
**A.** The growth was 99.5%.

**Q.** COc1ccc(N)c(-c2cc3c(c4c2[nH]c2ccc(OC)cc24)CCCC3)c1 was tested. Which growth did it give?
**A.** The growth was 83.1%.

**Q.** Which growth does the source give for COc1ccc2[nH]c(O)c(N=NC(=O)c3oc4ccccc4c3C)c2c1 here?
**A.** The growth was -22.8% (active).

**Q.** Which growth does the source give for O=C(Nc1ccc(-c2nc3ccc(NC(=O)c4ccc(Cl)cc4)cc3[nH]2)cc1)c1ccc(Cl)cc1 here?
**A.** The growth was 26.3%.

**Q.** For CCOc1ccc(-c2nonc2NC(=O)c2cccc(C)c2)cc1OCC, which growth is on record?
**A.** The growth was 55.9%.

**Q.** COc1ccc(CCN2CCC(CN(C)Cc3cnn(-c4ccccc4)c3)CC2)cc1 was tested. Which growth did it give?
**A.** The growth was 3.48% (active).

**Q.** For COc1cc(/C=C2\CN(C)C/C(=C\c3cc(CN4CCCCC4)c(O)c(OC)c3)C2=O)cc(CN2CCCCC2)c1O, which growth is on record?
**A.** Its growth is 0.801% (active).

**Q.** Nc1ccc(-c2nn3c(CCC(=O)c4nc5ncccc5[nH]4)nnc3s2)c(O)c1 was tested. Which growth did it give?
**A.** The growth was 93.4%.

**Q.** CN1C(=O)N(C)C2(c3ccccc3)n3c(s/c(=C\c4ccccc4)c3=O)=NNC12c1ccccc1 (stereo not given) was tested. Which growth did it give?
**A.** Its growth is 91.6%.

**Q.** How did the growth turn out when CC(=O)SC1CC(=O)C=C2CCC3C4CCC(=O)OC4(C)CCC3C21C (stereo not given) was run?
**A.** The growth was 115%.

**Q.** NCCNc1nc2ccc(F)cc2c2c(=O)c3cc(F)ccc3sc12 was tested. Which growth did it give?
**A.** The growth was -54.7% (active).

**Q.** COc1ccc(C2=C(c3cccc(OC)c3)C(=O)c3ccc(C)nc3C2=O)cc1 was tested. Which growth did it give?
**A.** Its growth is 13.4%.

**Q.** Which growth does the source give for O=C(Nc1ccsc1C(=O)NC1CCCCC1)c1ccc(F)cc1 here?
**A.** The growth was 98.3%.

**Q.** For Nc1cccc(Nc2cc(S(=O)(=O)O)c(N)c3c2C(=O)c2ccccc2C3=O)c1, which growth is on record?
**A.** The growth was 108%.

**Q.** Which growth does the source give for CC1=C(C(=O)OCC2CCN(C(=O)OC(C)(C)C)CC2)[C@H](c2cccc(C#N)c2)C2=C(CC(C)(C)CC2=O)N1 here?
**A.** The growth was 12.8%.

**Q.** For c1ccc(CNc2nc(Nc3ccccc3)nc3ccccc23)cc1, which growth is on record?
**A.** The growth was 48.2%.

**Q.** Fc1cccc(COc2ccc(Nc3ncnc4onc(-c5ccccc5)c34)cc2)c1 was tested. Which growth did it give?
**A.** Its growth is 2.61% (active).

**Q.** Which growth does the source give for Nc1ccc(C2c3ccccc3Oc3ccccc32)cc1 here?
**A.** Its growth is 108%.

**Q.** CCC(C)(C)C(=O)O[C@H]1C[C@@H](C)C=C2C=C[C@H](C)[C@H](CC[C@@H]3CC=CC(=O)O3)[C@H]21 was tested. Which growth did it give?
**A.** Its growth is 101%.

**Q.** With O=S1(=O)CCN(Cc2ccccc2)CC1 as the compound, how does the growth read?
**A.** Its growth is 103%.

**Q.** How did the growth turn out when CC1CCCCN1CCCNC(=O)c1ccc2c(c1)sc1nc(-c3ccc(F)cc3)cn12 (stereo not given) was run?
**A.** The growth was 102%.

**Q.** Which growth does the source give for CCCCc1c(CCC)c(=N)c2ccccc2n1C here?
**A.** The growth was 67.7%.

**Q.** How did the growth turn out when CCCc1c(C)c2sc(=O)[nH]c2[nH]c1=O was run?
**A.** The growth was 107%.

**Q.** O=c1oc2ccc(Br)cc2c(=O)n1-c1ccc(F)cc1F was tested. Which growth did it give?
**A.** Its growth is 5.91% (active).

**Q.** Which growth does the source give for O=c1c(-c2nc3ccccc3[nH]2)cc2ccccc2n1Cc1cn(Cc2ccc(N3CCOCC3)cc2)nn1 here?
**A.** The growth was 55.3%.

**Q.** Oc1ccc(-c2nc(-c3ccc4oc5ccc(-c6[nH]c(-c7ccc(O)cc7)nc6-c6ccccc6)cc5c4c3)c(-c3ccccc3)[nH]2)cc1 was tested. Which growth did it give?
**A.** Its growth is 59.1%.

**Q.** How did the growth turn out when O=C1C(Cl)=C(NCc2ccco2)C(=O)c2ccccc21 was run?
**A.** The growth was 54.5%.

**Q.** How did the growth turn out when COc1cc2cc3c(=O)n4c(cc5cc(OC)ncc54)c(=O)n3c2cn1 was run?
**A.** Its growth is 107%.

**Q.** With COc1ccccc1CNC(=O)C1c2ccccc2C(=O)N(CC(C)C)C1c1cccs1 (stereo not given) as the compound, how does the growth read?
**A.** The growth was 55.6%.

**Q.** For COc1ccc(/C=C2/SC(=O)N(CC(=O)N3CCN(c4cc5c(cc4F)c(=O)c(C(=O)O)cn5C4CC4)CC3)C2=O)cc1, which growth is on record?
**A.** Its growth is 103%.

**Q.** With Cc1c(-c2csc(-n3nc(C(F)(F)F)cc3C(F)(F)F)n2)no[n+]1[O-] as the compound, how does the growth read?
**A.** The growth was 98.9%.

**Q.** COC(=O)/C(CCC=C(C)C)=C1\[C@@H](OC(C)=O)C[C@@]2(C)[C@H]1CC(=O)N[C@H]1[C@@]3(C)CCNC(=O)[C@@H](C)[C@@H]3CC[C@@]12C was tested. Which growth did it give?
**A.** The growth was 109%.

**Q.** Which growth does the source give for COc1cc(/C=C2\CN(C)C/C(=C\c3cc(CN4CCOCC4)c(O)c(OC)c3)C2=O)cc(CN2CCOCC2)c1O here?
**A.** Its growth is 15.2%.

**Q.** Which growth does the source give for CN1CCN(Cc2ccc(C(=O)Nc3cncc(C#Cc4cnc5cccnn45)c3)cc2C(F)(F)F)CC1 here?
**A.** The growth was 49.2%.

**Q.** How did the growth turn out when Cn1nc(C(F)(F)F)c(-c2ccc(Cl)c(C(F)(F)F)c2)c1-c1ccc(OCc2ccc(Cl)cc2)cc1O was run?
**A.** Its growth is 6.25% (active).

From PubChem BioAssay (NCI)
